Our source for the relative cell viability values is the supplement of paper PMC9492666.

Where a name gives a salt, the structure may show the parent alone.
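Further: viability read by CCK-8 kit in 96-well plates, part of a combination screen pairing lipid-metabolism-targeting compounds with erastin.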

In this experiment the test system is MDA-MB-231. Kind of experiment: relative cell viability, compound + erastin, vs DMSO (fraction of DMSO control); higher = less growth inhibition. The note with it: 72 h.
As for `NNC(=O)c1nn(Cc2ccc(Cl)cc2Cl)c2ccccc12` [Adjudin] + CCOc1ccccc1-n1c(C(C)N2CCN(C(=O)COc3ccc(Cl)cc3)CC2)nc2ccccc2c1=O [erastin], the relative cell viability was found to be 0.711. The figure for `O=C(/C=C/c1ccc(/C=C/C(=O)Nc2ccc(C3=NCCN3)cc2)cc1)Nc1ccc(C2=NCCN2)cc1` + CCOc1ccccc1-n1c(C(C)N2CCN(C(=O)COc3ccc(Cl)cc3)CC2)nc2ccccc2c1=O [erastin] is 0.346; for `COc1cc(F)c(C(C)C)cc1-c1ccc(C(F)(F)F)cc1CN1C(=O)O[C@H](c2cc(C(F)(F)F)cc(C(F)(F)F)c2)[C@@H]1C` [Anacetrapib] + CCOc1ccccc1-n1c(C(C)N2CCN(C(=O)COc3ccc(Cl)cc3)CC2)nc2ccccc2c1=O [erastin] it is 0.639; for `Fc1ccc(-c2c3cccc(C(F)(F)F)c3nn2Cc2ccc(F)cc2Cl)cc1` + CCOc1ccccc1-n1c(C(C)N2CCN(C(=O)COc3ccc(Cl)cc3)CC2)nc2ccccc2c1=O [erastin] it is 0.509.

As for `CC(C)(Oc1ccc(C(=O)c2ccc(Cl)cc2)cc1)C(=O)O` [Fenofibric acid] + CCOc1ccccc1-n1c(C(C)N2CCN(C(=O)COc3ccc(Cl)cc3)CC2)nc2ccccc2c1=O [erastin], the relative cell viability came out at 0.915.

With `COc1ccc(/C=C/c2cc(O)cc(O[C@@H]3O[C@H](CO)[C@@H](O)[C@H](O)[C@H]3O)c2)cc1` [Deoxyrhapontin] + CCOc1ccccc1-n1c(C(C)N2CCN(C(=O)COc3ccc(Cl)cc3)CC2)nc2ccccc2c1=O [erastin], the relative cell viability is 0.699. The figure for `CC(=O)O[C@H](CC=C(C)C)C1=CC(=O)c2c(O)ccc(O)c2C1=O` [Acetyl shikonin] + CCOc1ccccc1-n1c(C(C)N2CCN(C(=O)COc3ccc(Cl)cc3)CC2)nc2ccccc2c1=O [erastin] is 0.877; for `CCCc1cc(-c2nc(-c3ccc(NS(C)(=O)=O)cc3)cs2)ccn1` + CCOc1ccccc1-n1c(C(C)N2CCN(C(=O)COc3ccc(Cl)cc3)CC2)nc2ccccc2c1=O [erastin] it is 0.651; for `CCc1ccc(N(CC(C)C)S(=O)(=O)c2ccc(OCC3CCOCC3)c(CO)c2)cc1` + CCOc1ccccc1-n1c(C(C)N2CCN(C(=O)COc3ccc(Cl)cc3)CC2)nc2ccccc2c1=O [erastin] it is 0.604. The figure for `CC(C)OC(=O)C(C)(C)Oc1ccc(C(=O)c2ccc(Cl)cc2)cc1` [Fenofibrate] + CCOc1ccccc1-n1c(C(C)N2CCN(C(=O)COc3ccc(Cl)cc3)CC2)nc2ccccc2c1=O [erastin] is 0.646.

Regarding `O=S(=O)(c1ccccc1)N(CC(F)(F)F)c1ccc(C(O)(C(F)(F)F)C(F)(F)F)cc1` + CCOc1ccccc1-n1c(C(C)N2CCN(C(=O)COc3ccc(Cl)cc3)CC2)nc2ccccc2c1=O [erastin], the relative cell viability came to 0.45.

On to `O=C1C(SCCO)=C(SCCO)C(=O)c2ccccc21` + CCOc1ccccc1-n1c(C(C)N2CCN(C(=O)COc3ccc(Cl)cc3)CC2)nc2ccccc2c1=O [erastin], for which the relative cell viability was found to be 0.851. For `NC(=O)c1cnccn1` [Pyrazinamide] + CCOc1ccccc1-n1c(C(C)N2CCN(C(=O)COc3ccc(Cl)cc3)CC2)nc2ccccc2c1=O [erastin], the relative cell viability is 0.948. Turning to `CC(C)n1c(/C=C/C(O)CC(O)CC(=O)O)c(-c2ccc(F)cc2)c2ccccc21` (stereo not drawn) [Fluvastatin sodium salt] + CCOc1ccccc1-n1c(C(C)N2CCN(C(=O)COc3ccc(Cl)cc3)CC2)nc2ccccc2c1=O [erastin], the relative cell viability is 0.869.

Consider `O=C(NN1CCCCC1)c1nn(-c2ccc(Cl)cc2Cl)c(-c2ccc(C#Cc3ccc(C(F)(F)F)cc3)s2)c1CNS(=O)(=O)N1CCCC1` + CCOc1ccccc1-n1c(C(C)N2CCN(C(=O)COc3ccc(Cl)cc3)CC2)nc2ccccc2c1=O [erastin], for which the relative cell viability amounted to 0.395. As for `COc1cccc(-n2c(=O)[nH]c3cc(Cl)n(-c4ccc(-c5cccc(OC)c5O)cc4)c3c2=O)c1` + CCOc1ccccc1-n1c(C(C)N2CCN(C(=O)COc3ccc(Cl)cc3)CC2)nc2ccccc2c1=O [erastin], the figure is 0.852; as for `O=C(O)C(=O)Nc1sc2c(c1C(=O)O)CCNC2` + CCOc1ccccc1-n1c(C(C)N2CCN(C(=O)COc3ccc(Cl)cc3)CC2)nc2ccccc2c1=O [erastin], 0.635; as for `O=c1ccc2cc(O)c(O)cc2o1` [Esculetin] + CCOc1ccccc1-n1c(C(C)N2CCN(C(=O)COc3ccc(Cl)cc3)CC2)nc2ccccc2c1=O [erastin], 0.711.
